# Bioassay records from PubChem BioAssay.
# CtBP-E1A blk – blocks the CtBP interaction with E1A | AID 651724 | AlphaScreen GST-E1A/His-CtBP binding, 1536-well; active compounds read low | 340,000 compounds, 0.49% hits | activity change, % (test concentration not listed); in the data active = activity change below about -65%; inconclusive = mostly about -30% to -63%
#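 Protein mix (5X: 125 nM each GST-E1A, His-CtBP) was incubated with pinned compound 2 h at 37 deg C in dark, in 50 mM Tris pH 8.0 buffer with 300 mM NaCl. Glutathione donor and nickel acceptor beads followed; AlphaScreen signal read after 1 h.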
# PKM2 act – activators of human pyruvate kinase M2; P14618; purified PKM2, Kinase-Glo ATP luminescence, activation; response scale: 0% is enzyme alone, no compound; Potency, µM (highest dose often 57.5 µM), for the others: top-dose activation, most hits filed as activators; 260,000 compounds, 0.34% hits; note: potency is the fitted concentration of half-maximal effect; nearly all actives have a fitted effect of over 55% in size
#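 hPK-M2, >95% pure; 0.1 mM ADP / 0.5 mM PEP final; imidazole pH7.2 buffer w/ 7 mM MgCl2, 50 mM KCl; 1 h RT; Kinase-Glo lum. Intermediate enzyme activity for dual inhibitor/activator qHTS.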
# RORgamma inh – blocks mouse ROR gamma transcriptional activity | Drosophila S2 Gal4-RORgamma UAS-luciferase reporter, 20 h | Potency, µM (series often up to 53.6 µM), for inactives: top-dose activity change, negative = inhibition, hits mostly inhibitors | 310,000 compounds, 5.4% hits; note: potency is the fitted concentration of half-maximal effect; nearly all actives have a fitted effect of over 60% in size
#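 A Gal4/UAS one-hybrid system in insect cells: metallothionein-promoter Gal4–ROR gamma fusion plus Photinus luciferase reporter. Copper sulfate 700 uM final, 20 hr ambient incubation, luminescent detection after 10 min with reagent.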
# Gal4-VP16 FLuc – Gal4-VP16 reporter inhibition counter-screen. 310,000 compounds, 3.5% hits. AID 2546. Potency, µM (series often up to 53.6 µM), for inactives: at the highest dose activity, negative = inhibition, usual class: inhibitors. Drosophila S2 Gal4-VP16 UAS-luciferase, luminescence, 20 h;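 note: Gal4-VP16 expression switched on by copper sulfate through the metallothionein promoter; potency is the fitted concentration of half-maximal effect; nearly all actives have a fitted effect of over 50% in size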
# Six1-Eya2 inh – blocks human Six1 binding to Eya2. Q15475+O00167. 360,000 compounds, 0.56% hits. AID 651725. activity change, % (test concentration not listed). AlphaScreen GST-Six1/His-Eya2 binding, biochemical; active compounds read low; in the data active = activity change below about -65%; inconclusive = mostly about -30% to -63%
# Target sequence (O00167 whole entry, looked up): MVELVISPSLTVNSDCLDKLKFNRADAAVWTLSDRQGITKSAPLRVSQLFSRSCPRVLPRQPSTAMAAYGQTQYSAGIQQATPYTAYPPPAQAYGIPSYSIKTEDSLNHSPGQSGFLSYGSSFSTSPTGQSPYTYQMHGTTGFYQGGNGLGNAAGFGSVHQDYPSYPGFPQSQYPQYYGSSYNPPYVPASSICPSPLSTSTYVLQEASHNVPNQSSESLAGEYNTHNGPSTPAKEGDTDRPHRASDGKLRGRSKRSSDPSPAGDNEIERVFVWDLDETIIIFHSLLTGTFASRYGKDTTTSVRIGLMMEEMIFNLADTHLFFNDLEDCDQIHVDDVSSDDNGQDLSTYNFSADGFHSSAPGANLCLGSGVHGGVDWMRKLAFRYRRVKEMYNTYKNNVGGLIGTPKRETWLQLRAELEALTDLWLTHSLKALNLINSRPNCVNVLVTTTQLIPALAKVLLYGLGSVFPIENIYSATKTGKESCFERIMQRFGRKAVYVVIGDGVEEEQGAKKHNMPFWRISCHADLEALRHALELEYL
# Target sequence (Q15475 whole entry, looked up): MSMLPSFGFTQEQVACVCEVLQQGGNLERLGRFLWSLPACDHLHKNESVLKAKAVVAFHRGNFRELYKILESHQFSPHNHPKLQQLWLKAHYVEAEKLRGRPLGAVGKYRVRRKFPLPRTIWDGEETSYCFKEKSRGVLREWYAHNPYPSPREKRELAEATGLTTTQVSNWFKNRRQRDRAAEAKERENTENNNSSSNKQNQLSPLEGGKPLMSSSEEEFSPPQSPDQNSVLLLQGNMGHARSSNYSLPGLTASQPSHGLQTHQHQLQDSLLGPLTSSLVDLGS
#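 AlphaScreen luminescence read after one hour at 37 °C in darkness. Pin-transferred compounds met GST-Six1 and His-Eya2 protein (5X stock 250 nM/500 nM) plus glutathione donor and Ni-chelate acceptor beads (5X, 50 ug/mL).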
# Active calls of the source: *; ? = inconclusive; . = no result given; [ ] = remark or other dose. Hits are enriched below; roughly 5.6% of the tested compounds scored in any of these assays. Unless noted, calls come from the whole dose curve; as a rule, active = well fitted curve in the direction sought with a large enough effect; inconclusive = small, poorly fitted or top-dose-only effect, or another doubt; inactive = no such curve, though single readings can be large; an effect the other way counts as inactive or inconclusive. % is set by controls: 0 for no effect and ±100 for the full control effect.
SMILES,CtBP-E1A blk,PKM2 act,RORgamma inh,Gal4-VP16 FLuc,Six1-Eya2 inh
COc1ccc(/C=N/NC(=S)NCC2CCCO2)cc1 (stereo unspecified),8.2,3.2%,2.82µM*,11.2µM*,4.4
CCc1cccc(C)c1NC(=S)N1CCCCC1c1cccnc1 (stereo unspecified),-5.3,3.5%,-8.0%,-6.9%,-1.4
S=C1SCN(Cc2ccccc2)CN1Cc1ccccc1,2.7,.,?,?,5.3
O=C(Nc1ccc(N2CCN(C(=O)c3ccccc3F)CC2)cc1)c1ncn[nH]1,?,-3.7%,-23.5%,-13.0%,-71.7*
O=C(c1cc(-c2cccc(O)c2)on1)N1CCCCC1,-10.5,-12.9%,0.708µM*,-17.7%,5.4
CCn1cc(C(=O)NC(=S)Nc2ccccc2Br)cn1,1.1,1.2%,7.08µM*,10µM*,2.2
COc1ccc2c(c1)C(=O)[C@H](OC(=O)Nc1ccc(OC(F)F)cc1)[C@@H](c1ccc(OC)c(Br)c1)O2,.,.,1.4%,-5.0%,.
CC(C)c1ccc(OCC(=O)NNC(=S)NC(=O)c2cccs2)c(Br)c1,0.3,-4.7%,13.4%,-0.5%,7.1
COc1cc([N+](=O)[O-])cc(/C=N/NC(=O)c2ccc(NC(=O)c3ccc(C)cc3)cc2)c1O,?,0.2%,?,-8.2%[10 µM],-8.0
O=c1[nH]c(=S)[nH]c2c1C(c1ccc(Cl)cc1)OC(C1CCCCC1)C2 (stereo unspecified),-1.7,.,.,.,-2.3
Cc1cccc(/C(N)=N/OC(=O)c2cccc3ccccc23)c1,.,-5.1%,1.12µM*,5.62µM*,.
CN1CCN(C(=S)NC(=O)c2ccc(C(C)(C)C)cc2)CC1,0.0,-1.5%,1.41µM*,2.51µM*,22.2
Nc1cc2c(cc1N)-c1ccccc1C2,-12.3,.,.,.,-19.1
CNc1nc(-c2ccc(S(=O)(=O)N3CCCCC3)cc2)cs1,.,.,.,.,-3.4
FC(F)(F)c1ccncc1-c1nnnn1-c1ccc(Cl)cc1,1.7,-11.2%,12.7%,-8.3%,6.1
Cc1ccc(C(C)C)c(OCC(O)CN2CCc3ccccc3C2)c1 (stereo unspecified),-7.8,0.6%,-6.3%,22.4µM*,-1.7
CC(=O)c1cccc(NC(=S)NCCc2ccc(Cl)cc2)c1,-12.4,2.1%,12.6µM*,?,4.6
COc1cc(-c2nnc(NC(=O)c3ccc(S(=O)(=O)N4CCOCC4)cc3)o2)cc(OC)c1OC,.,1.2%,?,?,.
S=C(NCCc1ccccc1)Nc1ccc(Br)cc1,1.8,0.6%,5.01µM*,?,5.4
CC(C)(C)OC[C@H](NC(=O)c1[nH]cnc1C(=O)Nc1ccccc1F)C(=O)OC(C)(C)C,-16.0,.,.,.,-12.4
CC(=O)Nc1ccc(S(=O)(=O)N2CCN(CC(=O)N3CCOCC3)CC2)cc1,0.9,-8.5%,3.6%,-8.2%,5.5
CCCCCCCCN1C(=O)[C@H](CC(=O)N2CCOCC2)C[C@@]2(C(=O)OCC)CCCC=C12,-10.4,.,.,.,1.4
COc1ccccc1-c1cc(C(F)(F)F)nc(S(=O)(=O)CCCC(=O)N2CCCCC2C)n1 (stereo unspecified),1.0,3.1%,11.2µM*,15.8µM*,-2.4
CC1=Nc2ccccc2/C1=C/c1sc(=N)n(-c2nccs2)c1O,?,1.1%,0.631µM*,0.794µM*,?
Cc1cccc(C)c1NC1=NC(=S)N(c2ccc(C(=O)O)cc2)C12CCCCC2,-0.6,-9.4%,19.6%,1.9%,5.2
Cc1ccc(CCC(=O)Nc2ncc(Cc3cccc(Cl)c3Cl)s2)o1,-4.6,?,35.5µM*,?,-1.7
CC(=O)c1ccc(OCC(=O)N(C2CCCCC2)C2CCS(=O)(=O)C2)cc1 (stereo unspecified),2.4,.,.,.,-0.6
COc1cccc(/C=N/Nc2ncnc3scc(-c4ccccc4)c23)c1O,-4.6,-3.2%,2.82µM*,12.6µM*,-92.6*
CCN(CC(=O)NC1CCS(=O)(=O)C1)C(C)C(=O)Nc1ccc(F)cc1 (stereo unspecified),9.8,.,.,.,3.3
